# Laboratory results as given in PubChem BioAssay AID425 (Sanford-Burnham Center for Chemical Genomics, 2006).
# Values joined by “and” are separate entries in the source; they are usually repeats but may differ in a detail not shown here. Identical values can stand only once. In all, about 110,000 compounds went through this assay and about 190 (0.17%) were called active. Cut-off read from the data, not from the text of the source: active = inhibition above about 50%; inactive = the rest. The list comes from a sample in which actives are over-represented; it also holds similar structures and randomly drawn compounds. Measured potencies and affinities stand elsewhere. The source holds several records for some structures; these can differ, active in one and inactive in another.
# Biological target: Dual specificity protein phosphatase 6 (Rattus norvegicus) (UniProt Q64346)
# Assay: inhibition of rat DUSP6 enzyme activity – biochemical, in vitro, primary screen (AID 425);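 note: plate controls were vehicle for no effect and reference inhibitor for full effect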
# Conditions: recombinant MKP-3 phosphatase activity, fluorescence; at 20 µM; stronger effect = higher value
# Dual specificity protein phosphatase 6 (Rattus norvegicus), sequence (Q64346 whole entry, looked up): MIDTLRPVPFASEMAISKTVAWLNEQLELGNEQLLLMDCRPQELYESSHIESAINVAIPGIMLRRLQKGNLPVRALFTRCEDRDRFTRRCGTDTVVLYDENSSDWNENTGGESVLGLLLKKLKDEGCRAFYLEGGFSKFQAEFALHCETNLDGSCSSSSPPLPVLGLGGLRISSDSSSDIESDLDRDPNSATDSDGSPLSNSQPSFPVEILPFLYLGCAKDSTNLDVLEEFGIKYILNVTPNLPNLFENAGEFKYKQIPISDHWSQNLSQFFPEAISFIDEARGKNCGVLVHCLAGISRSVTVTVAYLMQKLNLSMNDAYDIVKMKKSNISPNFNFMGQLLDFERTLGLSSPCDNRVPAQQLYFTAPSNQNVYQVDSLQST
row,SMILES,inhibition
1,COc1cccc(N2C(=O)C(=Cc3ccc(OC)cc3OC)C(=O)NC2=S)c1,2.6% (inactive)
2,COc1ccc2c(c1)c(=O)c(Br)c(C)n2Cc1ccccc1,-17.6% (inactive)
3,N#Cc1c(N2CCCCC2)nc(N2CCCCC2)c2c1CCN(Cc1ccccc1)C2,3.8% (inactive)
4,O=C1c2ccccc2-c2onc3ccc(Cl)c1c23,13.1% (inactive)
5,Cc1ccc(C)n1-c1cc(C(=O)O)ccc1O,32.6% (inactive)
6,COC(CNS(=O)(=O)c1ccc(Cl)cc1)c1ccccc1 (centres undefined),-0.6% (inactive)
7,COn1c(C)c(C)c2c3nonc3ccc21,86.9% (active)
8,O=C(CSC(=S)N1CCOCC1)c1ccc([N+](=O)[O-])cc1,2.2% (inactive)
9,Cc1ccc(C(=O)O)cc1N1C(=O)c2ccccc2C1=O,-1.1% (inactive)
10,CCOC(=O)c1c2c(n(C)c1CNC(C)C)C(=O)C(=O)c1ccc(Br)cc1-2,117% (active)
11,CC(=O)c1ccc(NC(=O)c2ccc(-c3ccc(Br)cc3)o2)cc1,10.6% (inactive)
12,CCOc1ccc(NCC(=O)N/N=C/c2cc([N+](=O)[O-])ccc2O)cc1,5.2% (inactive)
13,CN1C(=O)/C(=C\c2cc(Br)ccc2OCc2ccccc2)SC1=S,2.6% (inactive)
14,COc1cc(/C=C2/SC(=S)N(CC(=O)Nc3cccc(C(=O)O)c3)C2=O)cc(OC)c1OC,1.9% (inactive)
15,CN1C(=O)NC(=O)/C(=C/c2ccc(-c3ccc([N+](=O)[O-])cc3Cl)o2)C1=O,12% (inactive)
16,Oc1ccc(C=Nc2ccc(O)cc2)cc1,51% (active)
17,Cc1cc(C)c2nc3s/c(=C\c4ccc(-c5ccc(Cl)c(C(=O)O)c5)o4)c(=O)n3c2c1,19.9% (inactive)
18,O=C1N/C(=N\N=C\c2cccc([N+](=O)[O-])c2)SC1Cc1cccc(Cl)c1Cl (centres undefined),-3% (inactive)
19,CCOC(=O)C1=C(C)N=c2s/c(=C\c3ccc(OCC(=O)O)cc3)c(=O)n2C1c1ccccc1 (centres undefined),2.5% (inactive)
20,CN1CCN(/N=C/c2ccc([N+](=O)[O-])s2)CC1,2.9% (inactive)
21,O=C(Nc1ccc(-c2nc3ccccc3[nH]2)cc1)c1ccc(Cl)cc1,5.4% (inactive)
22,CCOc1cc(C(=O)Nc2ccc(Br)cc2F)cc(OCC)c1OCC,5.8% (inactive)
23,COc1ccc(N=Cc2ccc(O)c(OC)c2)cc1,-0.9% (inactive)
24,Cc1ccc(C)c(Nc2nc3c(s2)CCCC3)c1,-4% (inactive)

row,SMILES,inhibition
1,CCCOc1ccc(C2/C(=C(/O)c3ccccc3)C(=O)C(=O)N2CCCN(C)C)cc1OC (centres undefined),-0.5% (inactive)
2,CCCCOC(=O)c1c(NC(=O)C2C3CCC(C3)C2C(=O)O)sc2c1CCCC2 (centres undefined),0% (inactive)
3,Brc1ccc(-c2nc(Cc3ccccc3)no2)cc1,-2.5% (inactive)
4,CCOC(=O)c1c(C)[nH]c(/C=C(/C#N)C(N)=NCc2ccccc2)c1O,1.3% (inactive)
5,O=[N+]([O-])c1ccc(C2Nc3c(cccc3[N+](=O)[O-])C3C=CCC32)cc1 (centres undefined),5.4% (inactive)
6,Cc1ccc2c(c1)c1nc3ccccc3nc1n2CCN1CCOCC1,1.9% (inactive)
7,CC(C)CCNC(=O)Cn1cc2c(n1)CCCCC2,-5.2% (inactive)
8,Cn1cccc1Cc1nnc(SCC(=O)Nc2nc3ccccc3s2)n1CCc1ccccc1,-4.6% (inactive)
9,Cc1cc(N2C(=O)NC(=O)/C(=C\c3ccc(N(C)C)o3)C2=O)ccc1Br,2.1% (inactive)
10,CC(=O)Nc1ccc2c(c1)C1C=CCC1C(C(=O)O)N2 (centres undefined),3% (inactive)
11,Oc1ccc(N=Cc2ccc(O)c(O)c2)cc1,69.4% (active) and -3.7% (inactive)
12,Cc1ccc2oc(-c3cccc(NC(=O)COc4ccccc4[N+](=O)[O-])c3C)nc2c1,0.7% (inactive)
13,COc1cccc(C2C(C(=O)Nc3ccccc3)=C(C)N=C3SCC(=O)N32)c1 (centres undefined),3.3% (inactive)
14,CCOC(=O)c1sc2ncn(C(CC)C(=O)OC)c(=O)c2c1C (centres undefined),-9.8% (inactive)
15,CCOC(=O)c1ccc2c(c1)C1C=CCC1C(c1ccc(Cl)cc1Cl)N2 (centres undefined),3.3% (inactive)
16,COc1cccc(C(=O)Nc2ccc(OC(F)(F)F)cc2)c1,3.1% (inactive)
17,COc1ccc2c(c1)C1C=CCC1C(C(=O)O)N2 (centres undefined),23.5% (inactive)
18,COc1cc(F)ccc1S(=O)(=O)N1CCCCCC1,-0.1% (inactive)
19,N/C(=N\OC(=O)c1ccccc1I)c1cccnc1,-4% (inactive)
20,N#Cc1c(N)nc(SCC(=O)c2ccccc2)c(C#N)c1-c1ccc(Cl)cc1,6.2% (inactive)
21,COc1ccccc1N1C(=O)C(=Cc2cccn2C)C(=O)NC1=S,93.6% (active)
22,Cc1ccc(NC(=O)COc2ccc(Br)cc2)c(C)c1,2.7% (inactive)
23,O=C(CSc1nc(O)c(Cc2ccccc2)c(=O)n1-c1ccccc1)N1CCOCC1,3% (inactive)
24,O=C(CCNS(=O)(=O)c1ccccc1[N+](=O)[O-])Nc1ccc(I)cc1,2% (inactive)

row,SMILES,inhibition
1,CCOc1ccc2noc3c2c1C(=O)c1ccccc1-3,45.7% (inactive) and 44.7% (inactive)
2,O=C(O)/C=C/c1ccc(-c2ccc(Cl)c(Cl)c2)o1,-3.2% (inactive)
3,Cc1nc2c3ccccc3n(CC#N)c(=O)n2n1,-2.1% (inactive)
4,N#CC1=C(N)N(c2ccccc2)C(c2ccco2)C1(C#N)C#N (centres undefined),-9.8% (inactive)
5,Oc1c(Br)cc(Br)cc1/C=N/c1ncn[nH]1,5.8% (inactive)
6,CN(C)CCCNC(=O)c1ccc(CN(c2ccccc2)S(C)(=O)=O)cc1,-6.3% (inactive)
7,O=C(Nc1ccc(-c2nc3ccccc3[nH]2)cc1)c1cc2ccccc2o1,53.5% (active)
8,Cc1c(Cl)cccc1N=C1NC(=O)/C(=C/c2ccc(OC(C)C)cc2)S1,3.5% (inactive)
9,CCOc1cc(C=C2C(=O)c3ccccc3C2=O)ccc1OCc1ccc(Cl)cc1Cl,2% (inactive)
10,CCOc1ccc(-n2c(SCC(N)=O)nc3c([nH]c4ccccc43)c2=O)cc1,-3.1% (inactive)
11,CC1(C)CC(=O)c2nc(NC(=O)CSC(=O)c3ccccc3)sc2C1,0.6% (inactive)
12,CCOC(=O)C1=C(C)NC2=C(C(=O)CCC2)C1c1ccc(OCc2cccc(F)c2)c(OC)c1 (centres undefined),2.1% (inactive)
13,CCSc1nc(-c2cccs2)nc2c1c(=O)n(C)c(=O)n2C,-4.4% (inactive)
14,Cn1c(=O)oc2cc(S(=O)(=O)Nc3ccc(Cl)cc3F)ccc21,-2.1% (inactive)
15,COc1ccc2nc(SCC(=O)Nc3ccccc3)[nH]c2c1,-2.1% (inactive)
16,Cc1ccc(N2CC(C(=O)Nc3ccc(N(C)C)cc3)CC2=O)cc1 (centres undefined),2.6% (inactive)
17,Cc1c(Cl)cccc1N=C1NC(=O)/C(=C/c2ccc(O)c([N+](=O)[O-])c2)S1,18.5% (inactive)
18,Cc1c(C)n(O)c2ccc3nonc3c12,2.7% (inactive)
19,O=c1oc2cc(O)c([N+](=O)[O-])cc2cc1-c1csc(-c2cc3ccccc3oc2=O)n1,85.1% (active)
20,O=C(O)C1Nc2ccc3ccccc3c2C2C=CCC12 (centres undefined),91.5% (active)
21,NC(=O)C1CCN(C(=O)CN2CCCc3ccccc32)CC1,1.6% (inactive)
22,CCOc1ccc(N2C(=O)/C(=C/c3ccc(OCc4cccc(C(=O)O)c4)cc3)C(=O)NC2=S)cc1,-1.9% (inactive)
23,COc1ccc(C2C(C(=O)OC(C)C)=C(C)N=c3s/c(=C/c4c[nH]c5ccccc45)c(=O)n32)cc1 (centres undefined),3.4% (inactive)
24,CC(Cc1ccccc1)N=C(N)/C(C#N)=C\c1[nH]c2ccccc2c1O (centres undefined),69.4% (active)

row,SMILES,inhibition
1,O=c1oc2cc(O)c([N+](=O)[O-])cc2cc1-c1csc(-c2ccc(Cl)cc2)n1,6.8% (inactive)
2,CN(c1ccc(C(=O)N2CCCCC2)cc1)S(=O)(=O)c1ccccc1,2.4% (inactive)
3,O=C1C=Cc2ccccc2/C1=N/Oc1ccc2noc3c2c1C(=O)c1ccccc1-3,65.3% (active)
4,O=C1NN(c2ccccc2)C(=O)/C1=C/c1ccc(-c2cccc([N+](=O)[O-])c2)o1,6.9% (inactive)
5,COc1cc(/C=C2\SC(=Nc3ccc(C)c(Cl)c3)NC2=O)ccc1O,3.3% (inactive)
6,O=C(O)C1Nc2c(C(=O)N3CCOCC3)cccc2C2C=CCC12 (centres undefined),0.2% (inactive)
7,Cc1[nH]n2c(=O)cc(C(C)C)nc2c1-c1ccccc1,-5.8% (inactive)
8,CCOc1ccc(NC(=O)c2cccc(F)c2)cc1,4.1% (inactive)
9,COC(=O)c1c(N=CN(C)C)c(C#N)c(C)n1-c1ccccc1,4.3% (inactive)
10,CCOc1ccccc1NC(=O)C1C2C=CC(O2)C1C(=O)O (centres undefined),-14.3% (inactive)
11,NC(=O)C1(N2CCCCC2)CCN(CC(=O)Nc2ccc(Oc3ccccc3)cc2)CC1,-17% (inactive)
12,COc1ccc(NC(=O)C(=O)NCc2ccco2)cc1Cl,-2.8% (inactive)
13,O=C1NC(=O)/C(=C/c2ccc(-c3ccc(O)c(C(=O)O)c3)o2)S1,105% (active)
14,CCc1nnc(NC(=O)C2CC(=O)N(c3ccc(C)cc3)C2)s1 (centres undefined),-9.9% (inactive)
15,Cc1cc(C)n(C(=O)Nc2ccccc2)n1,4.3% (inactive)
16,O=C(c1cc2ccccc2oc1=O)N1CCCN(C(=O)c2cc3ccccc3oc2=O)CC1,3.4% (inactive)
17,CC(C)(C)c1cnnn1-c1ccc(NC(=O)c2ccc3c(c2)OCO3)cc1,-6.9% (inactive)
18,COc1ccc(CN2C(=O)C(O)(CC(=O)c3c(C)n[nH]c3C)c3ccccc32)cc1OC (centres undefined),-1.9% (inactive)
19,CC1(C)OC(=O)C(=Cc2ccc(I)o2)C(=O)O1,101% (active)
20,COC(=O)c1cc(C(=O)OC)cc(S(=O)(=O)O)c1,-0.1% (inactive)
21,CC(=O)Nc1ccc(NC2=C(Cl)C(=O)c3ccccc3C2=O)cc1,3.8% (inactive)
22,CCOc1cc(C(=O)Nc2ccc(OCc3ccccc3)cc2)cc(OCC)c1OCC,7% (inactive)
